Experimental data taken from the supplement of paper PMC12067093, “Discovery and optimisation of a covalent ligand for TRIM25 and its application to targeted protein ubiquitination” (Chemical Science, 2025).
About 21,000 targets were measured; listed, in parts, are those with the largest changes and a random draw of the rest.

Compound: Cc1cc(ccc1-c1ccccc1)C(=O)N1CCCN(CC1)C(=O)CCl [compound 10]
Assay: probe-labelled cysteine peptide fold change vs DMSO (competition) (log2 fold change); higher = less target engagement (more negative = stronger competition)
Settings: THP-1, incubation time: 4 h
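Also: competitive profiling in live THP-1 cells: cysteine peptides tagged with an iodoacetamide desthiobiotin (IA-DTB) probe, intensity after compound treatment relative to DMSO-treated cells.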

Chain of UniProt Q9H9B1 (Q9H9B1 whole entry, looked up): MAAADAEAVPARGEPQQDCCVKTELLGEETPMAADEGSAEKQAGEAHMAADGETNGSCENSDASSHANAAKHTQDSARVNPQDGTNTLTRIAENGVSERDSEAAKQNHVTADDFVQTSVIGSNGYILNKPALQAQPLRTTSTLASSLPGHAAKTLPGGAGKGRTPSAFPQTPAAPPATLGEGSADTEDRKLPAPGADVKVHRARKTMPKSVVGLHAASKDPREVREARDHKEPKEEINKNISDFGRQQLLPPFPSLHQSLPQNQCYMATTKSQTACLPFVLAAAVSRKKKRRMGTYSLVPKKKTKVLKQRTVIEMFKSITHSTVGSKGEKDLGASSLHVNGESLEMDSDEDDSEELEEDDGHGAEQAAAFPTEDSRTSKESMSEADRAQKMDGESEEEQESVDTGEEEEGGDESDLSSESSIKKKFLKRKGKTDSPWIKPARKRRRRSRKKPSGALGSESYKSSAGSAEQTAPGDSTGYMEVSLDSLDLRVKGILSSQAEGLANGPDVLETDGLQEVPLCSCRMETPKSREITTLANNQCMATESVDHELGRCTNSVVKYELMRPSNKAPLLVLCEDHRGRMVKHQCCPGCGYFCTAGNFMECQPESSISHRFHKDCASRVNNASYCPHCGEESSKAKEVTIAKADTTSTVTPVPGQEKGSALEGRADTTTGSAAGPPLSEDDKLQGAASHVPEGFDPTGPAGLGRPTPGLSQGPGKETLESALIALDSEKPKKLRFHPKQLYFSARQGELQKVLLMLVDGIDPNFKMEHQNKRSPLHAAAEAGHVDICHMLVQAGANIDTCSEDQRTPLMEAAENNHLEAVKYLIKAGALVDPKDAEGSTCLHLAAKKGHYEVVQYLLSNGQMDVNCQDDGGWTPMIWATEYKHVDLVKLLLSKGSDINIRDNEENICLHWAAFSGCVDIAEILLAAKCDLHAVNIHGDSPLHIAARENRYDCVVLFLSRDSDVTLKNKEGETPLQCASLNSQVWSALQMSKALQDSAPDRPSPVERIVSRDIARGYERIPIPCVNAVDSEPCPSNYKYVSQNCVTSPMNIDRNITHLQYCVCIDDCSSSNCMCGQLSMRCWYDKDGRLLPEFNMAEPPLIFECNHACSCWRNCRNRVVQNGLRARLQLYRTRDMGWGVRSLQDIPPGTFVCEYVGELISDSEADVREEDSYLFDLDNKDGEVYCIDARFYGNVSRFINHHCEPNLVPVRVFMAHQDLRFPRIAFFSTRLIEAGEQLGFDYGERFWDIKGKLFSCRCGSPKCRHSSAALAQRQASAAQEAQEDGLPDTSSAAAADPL
Chain of UniProt Q96BY6 (Q96BY6 whole entry, looked up): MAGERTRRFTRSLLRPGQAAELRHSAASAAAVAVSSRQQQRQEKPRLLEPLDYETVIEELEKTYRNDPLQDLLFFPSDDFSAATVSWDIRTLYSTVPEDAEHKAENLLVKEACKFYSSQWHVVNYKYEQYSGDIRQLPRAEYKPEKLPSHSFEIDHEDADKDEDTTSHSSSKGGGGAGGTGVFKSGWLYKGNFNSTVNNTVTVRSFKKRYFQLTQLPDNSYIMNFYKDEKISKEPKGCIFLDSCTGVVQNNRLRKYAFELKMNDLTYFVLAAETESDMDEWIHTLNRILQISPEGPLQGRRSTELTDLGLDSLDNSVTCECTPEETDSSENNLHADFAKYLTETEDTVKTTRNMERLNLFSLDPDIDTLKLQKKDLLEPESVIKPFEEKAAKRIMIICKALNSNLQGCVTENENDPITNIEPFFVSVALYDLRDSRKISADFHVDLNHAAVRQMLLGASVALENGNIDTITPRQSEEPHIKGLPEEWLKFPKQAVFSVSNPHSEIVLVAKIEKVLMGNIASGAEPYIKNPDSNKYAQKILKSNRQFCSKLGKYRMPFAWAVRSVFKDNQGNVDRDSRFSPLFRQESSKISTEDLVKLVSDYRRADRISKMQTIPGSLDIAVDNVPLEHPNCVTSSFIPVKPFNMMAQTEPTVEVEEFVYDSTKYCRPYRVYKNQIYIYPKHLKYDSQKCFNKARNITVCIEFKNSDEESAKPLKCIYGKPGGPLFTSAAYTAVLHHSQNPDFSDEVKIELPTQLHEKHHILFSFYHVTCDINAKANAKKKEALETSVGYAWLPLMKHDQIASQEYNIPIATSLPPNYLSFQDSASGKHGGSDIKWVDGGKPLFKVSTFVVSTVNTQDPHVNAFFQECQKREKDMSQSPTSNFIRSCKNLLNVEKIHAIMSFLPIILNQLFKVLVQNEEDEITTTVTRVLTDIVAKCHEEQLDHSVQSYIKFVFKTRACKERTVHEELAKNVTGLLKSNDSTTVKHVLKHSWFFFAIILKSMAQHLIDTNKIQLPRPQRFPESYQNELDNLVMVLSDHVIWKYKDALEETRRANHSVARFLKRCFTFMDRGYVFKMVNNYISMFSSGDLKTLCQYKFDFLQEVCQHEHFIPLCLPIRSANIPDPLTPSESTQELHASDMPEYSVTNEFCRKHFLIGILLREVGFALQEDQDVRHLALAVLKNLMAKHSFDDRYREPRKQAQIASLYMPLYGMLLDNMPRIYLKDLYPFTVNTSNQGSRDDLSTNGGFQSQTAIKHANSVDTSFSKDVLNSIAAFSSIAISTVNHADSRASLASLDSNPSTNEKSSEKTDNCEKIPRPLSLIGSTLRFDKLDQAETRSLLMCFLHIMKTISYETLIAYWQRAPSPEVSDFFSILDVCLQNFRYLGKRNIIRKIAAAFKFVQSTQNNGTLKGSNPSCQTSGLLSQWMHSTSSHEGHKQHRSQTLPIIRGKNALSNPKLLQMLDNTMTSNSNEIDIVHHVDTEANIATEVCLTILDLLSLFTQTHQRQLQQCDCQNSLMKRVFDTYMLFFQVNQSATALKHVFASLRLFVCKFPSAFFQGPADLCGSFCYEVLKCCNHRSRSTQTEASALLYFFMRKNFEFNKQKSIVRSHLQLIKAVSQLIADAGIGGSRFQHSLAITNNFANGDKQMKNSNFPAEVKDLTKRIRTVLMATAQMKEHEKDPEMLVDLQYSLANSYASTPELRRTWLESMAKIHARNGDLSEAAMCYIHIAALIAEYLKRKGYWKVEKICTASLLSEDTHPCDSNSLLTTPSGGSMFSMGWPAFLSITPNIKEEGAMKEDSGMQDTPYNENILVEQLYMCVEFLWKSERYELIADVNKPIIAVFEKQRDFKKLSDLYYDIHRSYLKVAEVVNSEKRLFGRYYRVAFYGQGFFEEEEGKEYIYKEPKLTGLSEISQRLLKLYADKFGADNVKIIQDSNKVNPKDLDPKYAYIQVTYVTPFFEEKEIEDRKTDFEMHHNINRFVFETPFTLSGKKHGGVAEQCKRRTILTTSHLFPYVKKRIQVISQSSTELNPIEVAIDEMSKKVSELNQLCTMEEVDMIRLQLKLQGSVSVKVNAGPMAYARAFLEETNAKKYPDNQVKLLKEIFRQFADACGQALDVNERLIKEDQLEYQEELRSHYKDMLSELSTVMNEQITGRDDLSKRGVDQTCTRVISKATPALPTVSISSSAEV
Chain of UniProt Q5HYJ3 (Q5HYJ3 whole entry, looked up): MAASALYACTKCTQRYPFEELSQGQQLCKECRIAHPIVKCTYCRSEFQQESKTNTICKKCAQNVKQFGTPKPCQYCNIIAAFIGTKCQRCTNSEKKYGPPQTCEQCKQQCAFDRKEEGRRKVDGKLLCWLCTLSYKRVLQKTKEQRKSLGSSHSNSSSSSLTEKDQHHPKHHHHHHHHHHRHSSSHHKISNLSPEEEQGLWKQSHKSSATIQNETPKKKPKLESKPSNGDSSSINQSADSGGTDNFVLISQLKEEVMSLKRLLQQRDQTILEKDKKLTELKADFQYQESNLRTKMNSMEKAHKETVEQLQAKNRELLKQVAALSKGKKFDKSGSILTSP
Chain of UniProt Q5T8I3 (Q5T8I3 whole entry, looked up): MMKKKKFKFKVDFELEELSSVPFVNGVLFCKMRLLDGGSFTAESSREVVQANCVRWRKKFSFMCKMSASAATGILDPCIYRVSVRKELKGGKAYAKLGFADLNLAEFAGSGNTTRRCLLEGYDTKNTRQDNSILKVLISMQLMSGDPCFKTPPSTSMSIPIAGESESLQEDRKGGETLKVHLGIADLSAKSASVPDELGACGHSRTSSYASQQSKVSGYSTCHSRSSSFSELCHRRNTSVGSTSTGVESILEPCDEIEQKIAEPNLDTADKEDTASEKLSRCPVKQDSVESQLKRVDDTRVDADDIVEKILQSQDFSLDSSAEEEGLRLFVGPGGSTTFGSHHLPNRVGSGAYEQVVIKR
Chain of UniProt Q96DZ1 (Q96DZ1 whole entry, looked up): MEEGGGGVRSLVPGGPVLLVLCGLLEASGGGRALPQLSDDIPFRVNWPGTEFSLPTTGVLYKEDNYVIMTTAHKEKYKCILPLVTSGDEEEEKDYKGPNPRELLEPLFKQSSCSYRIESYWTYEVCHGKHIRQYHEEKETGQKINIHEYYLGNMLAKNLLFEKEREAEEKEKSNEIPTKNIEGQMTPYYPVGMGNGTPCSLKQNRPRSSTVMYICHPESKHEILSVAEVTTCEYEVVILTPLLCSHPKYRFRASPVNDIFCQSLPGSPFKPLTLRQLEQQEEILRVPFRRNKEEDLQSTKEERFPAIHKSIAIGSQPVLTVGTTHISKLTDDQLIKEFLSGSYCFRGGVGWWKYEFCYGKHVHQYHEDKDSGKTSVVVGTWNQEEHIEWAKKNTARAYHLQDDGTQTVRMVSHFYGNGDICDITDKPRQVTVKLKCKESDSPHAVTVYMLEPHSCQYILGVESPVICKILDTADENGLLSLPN
Chain of UniProt P98172 (P98172 whole entry): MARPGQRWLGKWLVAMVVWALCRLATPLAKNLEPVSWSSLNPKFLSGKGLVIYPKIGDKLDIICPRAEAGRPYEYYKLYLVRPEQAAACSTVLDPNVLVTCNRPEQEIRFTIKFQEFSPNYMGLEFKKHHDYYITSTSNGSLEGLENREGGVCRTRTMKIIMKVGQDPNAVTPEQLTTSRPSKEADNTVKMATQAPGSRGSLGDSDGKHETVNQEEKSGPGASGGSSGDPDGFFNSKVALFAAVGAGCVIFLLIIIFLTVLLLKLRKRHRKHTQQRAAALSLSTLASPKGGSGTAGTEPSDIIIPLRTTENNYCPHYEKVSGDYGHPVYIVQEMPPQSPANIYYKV

Target	probe-labelled cysteine peptide fold change (10 µM)	probe-labelled cysteine peptide fold change (50 µM)
FAM208A_Q9UK61_318_HVCPYAVVSFTYK (UniProt Q9UK61)	-0.201	-0.698
EXOSC1_Q9Y3B2_40_HGYIFSSLAGCLMK (UniProt Q9Y3B2)	0.118	-0.0583
EPS15_P42566_782_IGTPTRPCPLPPGKR (UniProt P42566)	-0.367	-1.1
ERLEC1_Q96DZ1_126_IESYWTYEVCHGK (UniProt Q96DZ1)	0.192	0.0829
EZH2_Q15910_260_ELTEQQLPGALPPECTPNIDGPNAK (UniProt Q15910)	-0.164	0.256
EXOSC1_Q9Y3B2_73_ETESQLLPDVGAIVTCK (UniProt Q9Y3B2)	-0.0568	0.13
EXOSC10_Q01780_555_IAEELPKEPQGIIACCNPVPPLVR (UniProt Q01780)	-0.144	-1.17
FAM122A_Q96E09_193_SQSPINCIRPSVLGPLK (UniProt Q96E09)	-0.132	-0.161
FCHSD2_O94868_200_SECNSK (UniProt O94868)	-0.126	-0.158
EPRS_P07814_92+105_LSSCDSFTSTINELNHCLSLR (UniProt P07814)	0.0532	-0.00186
FBXO22_Q8NEZ5_7_MEPVGCCGECR (UniProt Q8NEZ5)	-0.235	1.31
EXOSC6_Q5RKV6_248_LGLEGCQR (UniProt Q5RKV6)	-0.00681	0.0231
EIF2S3_P41091_96+101_LDDPSCPRPECYR (UniProt P41091)	-0.389	-0.339
FANCG_O15287_417_AQDALTLCEELLSR (UniProt O15287)	0.0123	0.0425
EXOSC6_Q5RKV6_117_APPGGCEERELALALQEALEPAVR (UniProt Q5RKV6)	-0.5	-1.49
EEF1A1P5_Q5VTE0_363+370_GNVAGDSKNDPPMEAAGFTAQVIILNHPGQISAGYAPVLDCHMAHIACK (UniProt Q5VTE0)	-0.198	-1.24
DPH7_Q9BTV6_33_HLLACGTYQLR (UniProt Q9BTV6)	0.0319	0.078
EXOSC10_Q01780_327_SFLGLTCLMQISTR (UniProt Q01780)	0.419	0.333
FAM76B_Q5HYJ3_73_PCQYCNIIAAFIGTK (UniProt Q5HYJ3)	-0.188	0.0361
DOCK10_Q96BY6_1310_TDNCEK (UniProt Q96BY6)	-0.105	-0.108
FAM118A_Q9NWS6_113_TGDAKPSFFQDCLMEVFDDLEQHIR (UniProt Q9NWS6)	0.174	-0.519
FDX1_P10109_152+155_LGCQICLTK (UniProt P10109)	-0.319	-0.896
EFNB1_P98172_89+101_LYLVRPEQAAACSTVLDPNVLVTCNRPEQEIR (UniProt P98172)	-0.388	-0.49
FAM120A_Q9NZB2_919_VAAASGHCGAFSGSDSSR (UniProt Q9NZB2)	-0.383	-0.344

Target	probe-labelled cysteine peptide fold change (10 µM)	probe-labelled cysteine peptide fold change (50 µM)
ERCC4_Q92889_803_ILWCPSPHATAELFEELK (UniProt Q92889)	-0.169	0.181
EXOSC2_Q13868_259_MMLYDTSILYCYEASLPHQIK (UniProt Q13868)	0.341	0.254
DYNC1H1_Q14204_1888_CYLTMTQALEAR (UniProt Q14204)	-0.0386	-0.161
FAM98C_Q17RN3_340_REDGGPQCWGR (UniProt Q17RN3)	-0.342	-1.05
EXOSC6_Q5RKV6_117_RAPPGGCEERELALALQEALEPAVR (UniProt Q5RKV6)	-0.569	-1.04
FBXO30_Q8TB52_90_VAEHLEMCPASVVCCTMEWNR (UniProt Q8TB52)	-0.103	-0.0583
FGD3_Q5JSP0_184_LHLLDQVFCTR (UniProt Q5JSP0)	0.0176	0.345
EFTUD2_Q15029_144+148_TCFVDCLIEQTHPEIR (UniProt Q15029)	-0.176	-0.0405
FAM120B_Q96EK7_547_LEALMCTNPEIK (UniProt Q96EK7)	-0.253	0.187
DSCR3_O14972_219+221_VETCGCAEGYAR (UniProt O14972)	-0.345	-2.51
EEF1A1_P68104_234_DGNASGTTLLEALDCILPPTRPTDKPLRLPLQDVYK (UniProt P68104)	-0.124	-0.435
ENG_P17813_549_TGTLSCTVALRPK (UniProt P17813)	-0.142	-0.0378
EIF2B1_Q14232_218_IGTNQMAVCAK (UniProt Q14232)	-0.148	-0.133
ELOVL5_Q9NYP7_61_NKQPFSCR (UniProt Q9NYP7)	-0.567	-1.94
ELAVL1_Q15717_13_SNGYEDHMAEDCR (UniProt Q15717)	0.863	1.62
EML4_Q9HC35_638_LVDEPGHCADFHPSGTVVAIGTHSGR (UniProt Q9HC35)	0.109	0.328
FAM208A_Q9UK61_149_ACLVHNELLEK (UniProt Q9UK61)	-0.2	-1.18
DYNC1I2_Q13409_331_TTPEYVFHCQSAVMSATFAK (UniProt Q13409)	0.091	0.418
DUT_P33316-2_3_PCSEETPAISPSK (UniProt P33316)	-0.335	-0.042
ERCC5_P28715_550_NETHAEVLEQQNELCPYESK (UniProt P28715)	-0.452	-0.364
DPH5_Q9H2P9_120_VIHNASIMNAVGCCGLQLYK (UniProt Q9H2P9)	0.0911	0.264
EPRS_P07814_350_IDMSSNNGCMRDPTLYR (UniProt P07814)	-0.0274	-0.367
DSTN_P60981_163_LGGSLIVAFEGCPV (UniProt P60981)	-0.192	-0.173
EML2_O95834_110_CLAIHPDMVTIATGQVAGTTK (UniProt O95834)	-0.0841	0.0588

Target	probe-labelled cysteine peptide fold change (10 µM)	probe-labelled cysteine peptide fold change (50 µM)
ERCC3_P19447_342_SGVIVLPCGAGK (UniProt P19447)	-0.235	-1.63
DYNC1H1_Q14204_2712_IQFVGACNPPTDPGRKPLSHR (UniProt Q14204)	-0.0552	0.27
ERMP1_Q7Z2K6_737_AHCEENAPLCGFPWYLPVHFLIR (UniProt Q7Z2K6)	-0.0124	0.222
EIF3CL_B5ME19_572_TCAILCHIYHHALHSR<|>EIF3C_Q99613_571_TCAILCHIYHHALHSR (UniProt Q99613+B5ME19)	0.0697	-0.279
FAM102B_Q5T8I3_254_RNTSVGSTSTGVESILEPCDEIEQK (UniProt Q5T8I3)	-0.237	0.149
ELP4_Q96EB1_412_LGPGCGMMAGGK (UniProt Q96EB1)	-0.372	-1.07
ELP4_Q96EB1_361_LNNLICDESDVK (UniProt Q96EB1)	-0.0288	0.12
FAM126A_Q9BYI3_401_ETTGESCK (UniProt Q9BYI3)	-0.493	-1.16
EPRS_P07814_660_NSKHEELMLGDPCLK (UniProt P07814)	-0.334	-1.37
EZH2_Q15910_324_NTETALDNKPCGPQCYQHLEGAK (UniProt Q15910)	0.251	-0.196
FDFT1_P37268_6_CLGHPEEFYNLVR (UniProt P37268)	-0.238	-0.749
EEF1B2_P24534_191_LQIQCVVEDDK<|>EEF1D_P29692_247_LQIQCVVEDDK (UniProt P29692+P24534)	0.179	0.387
DTX3L_Q8TDB6_219_DSCISPSEPETK (UniProt Q8TDB6)	-0.446	-0.672
EEFSEC_P57772_442_LDADIHTNTCR (UniProt P57772)	-0.204	-1.14
EDC4_Q6P2E9_976_LCTQLEGLQSTVTGHVER (UniProt Q6P2E9)	-0.0211	0.299
ELP1_O95163_23_DIQGPGNPQCFSLR (UniProt O95163)	0.145	-0.213
EHMT1_Q9H9B1_1111_LLPEFNMAEPPLIFECNHACSCWR (UniProt Q9H9B1)	0.0188	-0.282
EPRS_P07814_1076_KLGVENCYFPMFVSQSALEK (UniProt P07814)	0.288	0.373
ETHE1_O95571_170_TDFQQGCAK (UniProt O95571)	-0.118	-1.3
DSTN_P60981_12_ASGVQVADEVCR (UniProt P60981)	0.0942	0.212
EIF2S1_P05198_98_VSPEEAIKCEDK (UniProt P05198)	-0.267	-1.12
EEF1A2_Q05639_411_SGDAAIVEMVPGKPMCVESFSQYPPLGR (UniProt Q05639)	-0.261	-0.239
FANCI_Q9NVI1_650_LEACILTQGDK (UniProt Q9NVI1)	-0.0611	-0.113
EEF1A1_P68104_31_CGGIDKR<|>EEF1A2_Q5VTE0_31_CGGIDKR (UniProt Q5VTE0+P68104)	-1.04	-1.79
